{
  "source": "the antibiotic and cytotoxicity screens of Wong et al. (2023)",
  "note": "Screen size: about 39,000 compounds; about 3,300 (8.5%) were called active. The sample holds actives, similar compounds and a random draw of the others, so the mix is not that of the screen.",
  "data": [
    {"system": "HepG2", "test": "cytotoxicity call (relative viability < 0.9)", "conditions": "10 µM", "values": [
      {"compound": "Cc1noc(C)c1S(=O)(=O)Nc1cccc2c1O[C@H](CN(C)C(=O)NC1CCCCC1)[C@H](C)CN([C@H](C)CO)C2=O", "cytotoxicity call": "inactive"},
      {"compound": "C[C@@H]1CCCCO[C@@H](CN(C)Cc2ccc(C(=O)O)cc2)[C@H](C)CN([C@@H](C)CO)C(=O)c2cc(NS(=O)(=O)c3cccs3)ccc2O1", "cytotoxicity call": "inactive"},
      {"compound": "C[C@@H]1CN([C@H](C)CO)C(=O)Cc2cc(NC(=O)CCCN(C)C)ccc2O[C@H]1CN(C)Cc1ccc(Oc2ccccc2)cc1", "cytotoxicity call": "active"},
      {"compound": "COc1ccc(CN(C)C[C@H]2Oc3ccc(NC(=O)Nc4ccc(C(F)(F)F)cc4)cc3CC(=O)N([C@@H](C)CO)C[C@@H]2C)cc1", "cytotoxicity call": "active"},
      {"compound": "COc1ccc(S(=O)(=O)N(C)C[C@@H]2OCc3cnnn3CCCC(=O)N([C@H](C)CO)C[C@@H]2C)cc1", "cytotoxicity call": "inactive"},
      {"compound": "CC(C)OC(=O)OCOP(=O)(CO[C@H](C)Cn1cnc2c(N)ncnc21)OCOC(=O)OC(C)C", "cytotoxicity call": "inactive"},
      {"compound": "CCOC(=O)/C=C(C)/C=C/C=C(C)/C=C/c1c(C)cc(OC)c(C)c1C", "cytotoxicity call": "inactive"},
      {"compound": "O=C(CN1C(=O)c2cccc3cccc(c23)C1=O)N1CCN(CCN2C(=O)[C@@H]3[C@@H](C2=O)[C@@H]2C=C[C@@H]3C2)CC1", "cytotoxicity call": "inactive"},
      {"compound": "C[C@@H]1CN([C@H](C)CO)C(=O)Cc2cc(NC(=O)Nc3ccc(C(F)(F)F)cc3)ccc2O[C@@H]1CN(C)C(=O)Nc1ccc2c(c1)OCO2", "cytotoxicity call": "active"},
      {"compound": "C[C@@H]1CN([C@@H](C)CO)C(=O)CCCn2nncc2CO[C@H]1CN(C)S(=O)(=O)c1ccc(Cl)cc1", "cytotoxicity call": "inactive"},
      {"compound": "COc1ccc(NC(=O)O[C@H]2[C@H](OC(=O)Nc3ccccc3-c3ccccc3)[C@H](OC(=O)Nc3ccccc3-c3ccccc3)[C@@H](OC)O[C@@H]2CO)cc1", "cytotoxicity call": "inactive"},
      {"compound": "CN(Cc1ccc(C(C)(C)C)cc1)Cc1cccc2ccccc12", "cytotoxicity call": "inactive"},
      {"compound": "C[C@@H]1CN([C@H](C)CO)C(=O)c2cc(NC(=O)Nc3ccccc3)ccc2O[C@@H](C)CCCCO[C@@H]1CN(C)Cc1ccc(C(F)(F)F)cc1", "cytotoxicity call": "active"},
      {"compound": "C[C@H](CO)N1C[C@H](C)[C@H](CN(C)C(=O)CN(C)C)Oc2ncc(C#CC(C)(C)O)cc2C1=O", "cytotoxicity call": "inactive"},
      {"compound": "Cc1ccc(S(=O)(=O)N(C)C[C@@H]2Oc3ccc(NC(=O)CCN4CCOCC4)cc3C(=O)N([C@H](C)CO)C[C@@H]2C)cc1", "cytotoxicity call": "inactive"},
      {"compound": "COC(=O)c1cn(CC(N)=O)c2ccccc12", "cytotoxicity call": "inactive"},
      {"compound": "C[C@H](CO)N1C[C@H](C)[C@@H](CN(C)C(=O)Nc2ccc(C(F)(F)F)cc2)OCCCC[C@H](C)Oc2ccc(NC(=O)Cc3ccccc3)cc2C1=O", "cytotoxicity call": "inactive"},
      {"compound": "C[C@@H]1CCCCO[C@@H](CN(C)Cc2ccc(C(F)(F)F)cc2)[C@H](C)CN([C@@H](C)CO)C(=O)c2cc(NC(=O)Nc3ccc(F)cc3)ccc2O1", "cytotoxicity call": "inactive"},
      {"compound": "CC(C)(C)[S@](=O)N1Cc2cc(C(=O)N3CCCCC3)nc(-c3cccc(-c4ccccc4F)c3)c2[C@@H]1CCO", "cytotoxicity call": "inactive"},
      {"compound": "O=C(Nc1cccnc1)c1nc2ncccn2n1", "cytotoxicity call": "inactive"},
      {"compound": "COc1ccc2cc1Oc1ccc(cc1)C[C@H]1c3c(cc4c(c3Oc3cc5c(cc3OC)CCN(C)[C@@H]5C2)OCO4)CCN1C", "cytotoxicity call": "inactive"},
      {"compound": "COc1ccc([C@H]([C@H](Cc2ccccc2)OC(C)=O)N(C[C@@H](/C=C/c2ccccc2)CC(=O)N(C)C)[C@@H](Cc2ccccc2)C(OC)OC)cc1", "cytotoxicity call": "active"},
      {"compound": "CCCN(C)C[C@H]1OCCCC[C@@H](C)Oc2ccc(NC(=O)NC3CCCCC3)cc2C(=O)N([C@@H](C)CO)C[C@H]1C", "cytotoxicity call": "inactive"},
      {"compound": "CC(=O)[C@]1(N)Cc2c(O)c3c(c(O)c2[C@@H](O[C@H]2C[C@H](O)[C@H](O)CO2)C1)C(=O)c1ccccc1C3=O", "cytotoxicity call": "active"},
      {"compound": "Cc1cc(C(=O)Nc2ccc3c(c2)C(=O)N(C)[C@@H]2CC[C@@H](CC(=O)NCC(F)(F)F)O[C@H]2CO3)no1", "cytotoxicity call": "inactive"},
      {"compound": "C[C@H](CO)N1C[C@H](C)[C@H](CN(C)C(=O)Nc2ccc(C(F)(F)F)cc2)OCCCC[C@H](C)Oc2ccc(NC(=O)Nc3ccc4c(c3)OCO4)cc2C1=O", "cytotoxicity call": "inactive"},
      {"compound": "C[C@@H]1CN([C@H](C)CO)C(=O)c2cccc(NS(=O)(=O)c3ccccc3)c2O[C@H]1CN(C)Cc1ccc(-c2ccccc2)cc1", "cytotoxicity call": "inactive"},
      {"compound": "O=C(Cc1ccccn1)NCC[C@H]1CC[C@@H](NC(=O)CN2CCOCC2)[C@H](CO)O1", "cytotoxicity call": "inactive"},
      {"compound": "C[C@@H]1CN([C@@H](C)CO)C(=O)c2cc(NC(=O)C3CC3)ccc2O[C@H]1CN(C)Cc1ccc(Oc2ccccc2)cc1", "cytotoxicity call": "inactive"},
      {"compound": "Cc1noc(C)c1S(=O)(=O)Nc1ccc2c(c1)CC(=O)N([C@@H](C)CO)C[C@H](C)[C@@H](CN(C)Cc1ccc(C(=O)O)cc1)O2", "cytotoxicity call": "inactive"},
      {"compound": "C[C@H](CO)N1C[C@H](C)[C@H](CN(C)S(C)(=O)=O)Oc2ccc(NC(=O)NC3CCCCC3)cc2CC1=O", "cytotoxicity call": "inactive"},
      {"compound": "COc1ccc(S(=O)(=O)N2C[C@@H](O)COC[C@H]3O[C@H](CC(=O)NCCCN(C)C)CC[C@@H]32)cc1", "cytotoxicity call": "inactive"},
      {"compound": "COc1ccc(NC(=O)N(C)C[C@H]2Oc3ccc(NC(=O)Cn4cnnn4)cc3CC(=O)N([C@H](C)CO)C[C@H]2C)cc1", "cytotoxicity call": "inactive"},
      {"compound": "CC[C@H](C)C[C@H](C)CCCCCCCCC(=O)N[C@H]1C[C@@H](O)[C@@H](NCCN)NC(=O)[C@@H]2[C@@H](O)CCN2C(=O)[C@H]([C@H](O)CCN)NC(=O)[C@H]([C@H](O)[C@@H](O)c2ccc(O)cc2)NC(=O)[C@@H]2C[C@@H](O)CN2C(=O)[C@H]([C@@H](C)O)NC1=O", "cytotoxicity call": "inactive"},
      {"compound": "Nc1ccc(C(=O)O)cc1", "cytotoxicity call": "inactive"},
      {"compound": "Cc1ccc(S(=O)(=O)N(C)C[C@@H]2Oc3c(NS(=O)(=O)c4ccccc4)cccc3C(=O)N([C@H](C)CO)C[C@@H]2C)cc1", "cytotoxicity call": "inactive"},
      {"compound": "C[C@@H]1CN([C@@H](C)CO)C(=O)Cc2cc(NS(=O)(=O)c3ccccc3)ccc2O[C@@H]1CN(C)Cc1ccc(-c2ccccc2)cc1", "cytotoxicity call": "active"},
      {"compound": "C[C@H]1CN([C@@H](C)CO)C(=O)c2cc(NS(=O)(=O)c3ccc(F)cc3)ccc2O[C@@H]1CN(C)S(C)(=O)=O", "cytotoxicity call": "inactive"},
      {"compound": "O=C(Cc1ccc2c(c1)OCO2)N[C@@H]1CCNC[C@H]1O", "cytotoxicity call": "inactive"},
      {"compound": "COc1ccc(NC(=O)Nc2ccc3c(c2)C(=O)N([C@H](C)CO)C[C@H](C)[C@@H](CN(C)Cc2ccncc2)OCCCC[C@@H](C)O3)cc1", "cytotoxicity call": "inactive"}
    ]}
  ]
}
